According to ChEMBL document CHEMBL4513216, “Probing the Open Global Health Chemical Diversity Library for Multistage-Active Starting Points for Next-Generation Antimalarials” (ACS Infect Dis, 2020):
About 8,600 (12%) of roughly 69,000 compounds showed an effect of 50% or more. Many of the other results were omitted from the sample, so strong results are more common in it than they were.

System: Plasmodium berghei
Test: Screen against P. berghei liver stage (PbLuc), transformed with Luciferase, at 10uM
Format: functional, HepG2
Details: tested at 10 uM

Question: Which INHIBITION does the source give for `CCNc1cc2c(nn1)CCN(C(=O)c1ccsc1)C2` here?
Answer: 37.8%

Question: With `COCCNC(=O)[C@H]1C[C@@H]2CCN(c3ncccn3)C[C@@H]2O1` as the compound, how does the INHIBITION read?
Answer: 25.3%

Question: `COCCC(=O)N1CCn2c(COCC3CC3)cnc2C1C` (configuration not stated) was tested. Which INHIBITION did it give?
Answer: 51.2%

Question: Which INHIBITION does the source give for `OC1(CN2CCCC2)COCCN(c2ncnc3[nH]ccc23)C1` (configuration not stated) here?
Answer: 19.3%

Question: With `COc1ccc(CN2CCc3c(CNC(=O)CC#N)nn(C)c3C2)cc1` as the compound, how does the INHIBITION read?
Answer: 29.8%

Question: How did the INHIBITION turn out when `Cn1c2c(ccc1=O)CCN(Cc1ccoc1)CC2` was run?
Answer: -93%

Question: Which INHIBITION does the source give for `CC(C)n1cnnc1CN(C)C(=O)c1ccccc1-n1cncn1` here?
Answer: 31.7%

Question: For `CN1CCN(C(=O)c2cccc(CN3CCOCC3)c2)CC1`, which INHIBITION is on record?
Answer: 22.3%

Question: With `Cc1cncc(C2CCCN(C(=O)c3scnc3C)C2)n1` (configuration not stated) as the compound, how does the INHIBITION read?
Answer: 51.7%

Question: For `COc1cccc(OC)c1CC(=O)NC(C#N)c1ccsc1` (configuration not stated), which INHIBITION is on record?
Answer: 0.0944%

Question: Which INHIBITION does the source give for `CCc1cc(CNC(=O)NCC(c2ccco2)N2CCCC2)[nH]n1` (configuration not stated) here?
Answer: 36.6%

Question: Which INHIBITION does the source give for `CCOCC(=O)N1C[C@H]2CCC[C@@]2(COC)C1` here?
Answer: -0.284%

Question: `COc1ccc(-n2cnnc2SCCC#N)cn1` was tested. Which INHIBITION did it give?
Answer: 33.4%

Question: Which INHIBITION does the source give for `Cn1ccnc1CN1CCCCC1Cn1cccn1` (configuration not stated) here?
Answer: 59.7%

Question: `CCn1cc(-c2cc(-c3ccn(C)c3)nc(N)c2C#N)cc1C#N` was tested. Which INHIBITION did it give?
Answer: 81.1%

Question: `CC(C)CN(C)Cc1c[nH]nc1-c1ccc(F)cc1F` was tested. Which INHIBITION did it give?
Answer: 11.9%

Question: Which INHIBITION does the source give for `CC(C)c1noc(C(C)N2CCN(Cc3cccs3)CC2)n1` (configuration not stated) here?
Answer: 15.5%

Question: For `CCn1cnnc1C1CCN(C(=O)CCCOc2ccccc2)CC1`, which INHIBITION is on record?
Answer: 60.9%

Question: For `CCc1cccc(N2CCC(NC(=O)CCNC(N)=O)CC2)c1`, which INHIBITION is on record?
Answer: 5.03%

Question: `CN1CCCC(CCC(=O)N2CCc3c(nc(CC4CC4)[nH]c3=O)C2)C1` (configuration not stated) was tested. Which INHIBITION did it give?
Answer: 49.3%

Question: `CCc1c(C)[nH]c(C(C)(N)CC)nc1=O` (configuration not stated) was tested. Which INHIBITION did it give?
Answer: 29.7%

Question: With `COCCN(C)C[C@@H]1CN(C(=O)c2ccc(SC)cc2)C[C@@H]1CO` as the compound, how does the INHIBITION read?
Answer: 19.4%

Question: How did the INHIBITION turn out when `CCn1cc(-c2cc(C(F)(F)F)n(CCCN)n2)cn1` was run?
Answer: 8.53%

Question: Which INHIBITION does the source give for `Cc1noc(C)c1CN1CCO[C@H]2CN(Cc3ccc(F)cc3)C[C@H]21` here?
Answer: 49.2%

Question: How did the INHIBITION turn out when `CCCc1noc(CN2CCN(c3nccs3)CC2)n1` was run?
Answer: -4.16%

Question: `Cc1nn(C)c(Cl)c1C1CCCN1CC(=O)N1CCCCC1` (configuration not stated) was tested. Which INHIBITION did it give?
Answer: -3.21%

Question: Which INHIBITION does the source give for `Cc1ncsc1CCN(C)C(=O)CN1CCCCCC1=O` here?
Answer: 30.8%

Question: For `Fc1cnc(N2CCCC3(COCCN(c4nccs4)C3)C2)nc1` (configuration not stated), which INHIBITION is on record?
Answer: 29.4%

Question: Which INHIBITION does the source give for `CC(C)CCN(C(=O)c1cccc(NC(N)=O)c1)C1CC1` here?
Answer: 12.4%

Question: `COc1ccc(CN2C[C@@H]3COC[C@@H](N4CCN(C)CC4)[C@@H]3C2)cc1` was tested. Which INHIBITION did it give?
Answer: 68.4%

Question: `CC(NC(=O)NCc1ccccn1)c1cccs1` (configuration not stated) was tested. Which INHIBITION did it give?
Answer: -5.26%

Question: Which INHIBITION does the source give for `Cc1ccc(CN2CCC(Cc3nnc(CO)n3C)CC2)cc1C` here?
Answer: 4.48%

Question: For `O=C(NCC1CCC1)c1ccc(-n2ccnc2)nn1`, which INHIBITION is on record?
Answer: -15%

Question: Which INHIBITION does the source give for `OCCOc1ccc(NCc2cc(F)cc3cccnc23)cn1` here?
Answer: -116%

Question: How did the INHIBITION turn out when `CCOCCCNC(=O)CN(c1cccc(F)c1)S(C)(=O)=O` was run?
Answer: 30%

Question: `c1csc(CN2Cc3[nH]nc(COCC4CC4)c3C2)c1` was tested. Which INHIBITION did it give?
Answer: 46.7%

Question: With `CN(Cc1cccnc1)C1CC2(CCN(c3ncc(F)cn3)CC2)C1` as the compound, how does the INHIBITION read?
Answer: 49.1%

Question: With `O=C(COCCc1ccccc1)N1CCCC(n2cncn2)C1` (configuration not stated) as the compound, how does the INHIBITION read?
Answer: 7.12%

Question: How did the INHIBITION turn out when `Cc1cccc(CO[C@@H]2CC[C@H]3[C@H]2OCCN3Cc2ccoc2)n1` was run?
Answer: 67.5%

Question: For `Cc1ccc(C(=O)N2CCC3(CCC(=O)N(CCCO)C3)CC2)c(O)c1`, which INHIBITION is on record?
Answer: -45%

Question: Which INHIBITION does the source give for `CC(C)(C(=O)N1CCC(C(N)=O)C1)c1ccccc1F` (configuration not stated) here?
Answer: 52.9%

Question: Which INHIBITION does the source give for `COc1ccc(CN(Cc2cnc(N)nc2)CC2CCCO2)c(OC)c1` (configuration not stated) here?
Answer: 23.2%

Question: For `CNC(=O)[C@H]1C[C@@H]2CN(Cc3cccnc3OC)C[C@@H]2N1C(C)C`, which INHIBITION is on record?
Answer: 33.4%

Question: How did the INHIBITION turn out when `Cn1c(Cn2ncc(N3CCCC3)cc2=O)nc2ccccc21` was run?
Answer: 37.6%

Question: How did the INHIBITION turn out when `CSCC(CCO)NC(=O)Nc1ccc(C)cc1Br` (configuration not stated) was run?
Answer: 36.8%

Question: For `COCC(=O)N1CCN(C(=O)C2(c3ccc(C)c(OC)c3)CC2)CC1`, which INHIBITION is on record?
Answer: 50.9%

Question: For `Cc1oncc1C(=O)N1CCC2(CCN(Cc3ccccn3)C2=O)C1` (configuration not stated), which INHIBITION is on record?
Answer: 25.1%

Question: How did the INHIBITION turn out when `Cc1nccc(C(=O)N2CCCC2c2c(C)nn(C)c2C)n1` (configuration not stated) was run?
Answer: 7.08%

Question: With `Cc1cccc(C)c1Nc1noc2c1CN(C(=O)c1ccnn1C)CC2` as the compound, how does the INHIBITION read?
Answer: 45.5%

Question: How did the INHIBITION turn out when `COc1ccc(S(=O)(=O)NC(=O)C(C)OC)c(OC)c1` (configuration not stated) was run?
Answer: 33%

Question: With `CN(CCc1ccccc1)C(=O)CN1C(=O)OC[C@@H]1c1ccccc1` as the compound, how does the INHIBITION read?
Answer: 36.9%

Question: Which INHIBITION does the source give for `CCOC(=O)c1sc(NC(=O)COC)c(C#N)c1C` here?
Answer: -30.8%

Question: `O=C(C[S+]([O-])Cc1ccc(F)cc1)N1CCc2sccc2C1` (configuration not stated) was tested. Which INHIBITION did it give?
Answer: 80.3%

Question: For `Cc1noc(OCC(=O)N2CCCCC2C)n1` (configuration not stated), which INHIBITION is on record?
Answer: -26.4%

Question: Which INHIBITION does the source give for `Cc1cnc(CN2CC=C(c3c[nH]c4ncccc34)CC2)o1` here?
Answer: 44.9%

Question: For `Cc1nc(C2CCCN2CCCS(=O)(=O)c2ccccc2)no1` (configuration not stated), which INHIBITION is on record?
Answer: 3.603%

Question: For `Cc1ccc(S(=O)(=O)N2CCC3(CC(C(=O)NCC(C)C)=NO3)C2)cc1` (configuration not stated), which INHIBITION is on record?
Answer: -10.2%

Question: `CCCN1CCC(NC(=O)Nc2ccc(OC)c(OC)c2)CC1` was tested. Which INHIBITION did it give?
Answer: -4.46%

Question: Which INHIBITION does the source give for `CC(C)(C)NC(=O)C1CSCN1S(=O)(=O)c1ccccc1F` (configuration not stated) here?
Answer: 32.7%

Question: `Cc1ccc(C(=O)N(C)CCCc2cnn(C)c2)cc1N1CCNC1=O` was tested. Which INHIBITION did it give?
Answer: 58.8%

Question: `CCn1c(C(=O)N2CCN(CC(C)O)CC2)cc2ccccc21` (configuration not stated) was tested. Which INHIBITION did it give?
Answer: 35.7%

Question: For `CCN(Cc1ccccc1)C(=O)CN1CCCC(Cn2cncn2)C1` (configuration not stated), which INHIBITION is on record?
Answer: 63.9%

Question: `COc1c(C)cnc(CSc2nnc(NC3CC3)s2)c1C` was tested. Which INHIBITION did it give?
Answer: 57.7%

Question: With `CC(C)n1ccnc1CN1CCOC(C)(C(=O)N2CCOCC2)C1` (configuration not stated) as the compound, how does the INHIBITION read?
Answer: 38.2%

Question: Which INHIBITION does the source give for `c1ccc(-c2ccc3nc(C4CCN(CC5CC5)CC4)nn3c2)cc1` here?
Answer: 6.8%

Question: How did the INHIBITION turn out when `COc1ccc2nnc(CCCC(=O)NCCc3ccncc3)n2n1` was run?
Answer: 32.2%

Question: Which INHIBITION does the source give for `CCC(CC)c1cc(CNC(=O)N2CCCC(N(C)C)C2)on1` (configuration not stated) here?
Answer: -34%
